Assay outcomes as filed in PubChem BioAssay.
Most compounds without a hit are left out; they make up all but 3% or so of the library.
p53null 39C kill = p53 null cell cytotoxicity, nonpermissive temperature | H1299 p53-null (neo) cells, 39C, ATPlite viability, 24 h | AID 904 | Potency, µM (highest dose often 46.1 µM), without a hit: at the top dose activity, negative = cell killing, actives largely listed as cytotoxic | 55,000 tested, 0.97% active;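 further: potency means the concentration at half of the fitted maximal effect; 0% = DMSO only and -100% = full killing by 100 µM tamoxifen; nearly all actives have a fitted effect of over 50% in size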
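Temperature-shift cytotoxicity format: compound titrations on p53-null or A138V-expressing H1299 cells held 24 hr at 39C, cell ATP then measured, AC50 from Hill model.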
mTORC1 inh = inhibitors of mTORC1 signaling in Tsc2-/- p53-/- MEF cells. Tsc2-/- p53-/- MEF, phospho-rpS6 immunofluorescence/PI, 24 h. Potency, µM (series often up to 38.3 µM), for inactives: top-dose activity change, negative = inhibition, hits mostly inhibitors. 44,000 tested, 0.78% active;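 further: potency means the concentration at half of the fitted maximal effect; plate controls were DMSO for no effect and rapamycin for full effect; nearly all actives have a fitted effect of over 50% in size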
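Tsc2-/-, p53-/- mouse embryonic fibroblasts (empty-vector line) exposed to compound 24 hrs at 37 C, fixed, immunostained for phospho-rpS6 and counterstained with propidium iodide. Acumen laser scanning gives % positive cells from Alexa 488/PI ratio, thresholded using 7.5 nM rapamycin; PI count gives viability.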
S16 viability = cytotoxicity in S16 Pmp22-F2sN Schwann cells; S16 Pmp22-F2sN Schwann cells viability, CellTiter-Glo, 24 h; Potency, µM (series often up to 57.5 µM), for the others: at the highest dose activity change, negative = cytotoxicity, hits mostly cytotoxic; 43,000 tested, 0.48% active; AID 1508642; further: potency means the concentration at half of the fitted maximal effect; on the % scale 0 is the no-effect control and ±100 the full control effect; nearly all actives have a fitted effect of over 65% in size
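S16 Pmp22-F2sN Schwann cells (500-1,000/well) in phenol-red-free DMEM with 10% FBS received 23 nL compound by pin tool for 24 h at 37 °C. Viability was then read as CellTiter-Glo luminescence after 15 min at room temperature.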
PMP22 txn prim = PMP22 gene transcription modulation; S16 Pmp22-F2sN Schwann cells, FLuc/NLuc coincidence luminescence, 24 h; Potency, µM (highest dose often 57.5 µM), for inactives: at the highest dose activity change, negative = inhibition, actives largely listed as inhibitors; 43,000 tested, 2% active; active means clear falling dose curves in both reporters; inconclusive means both reporters move, but less clearly or upward; inactive means either reporter flat; the % is the NLuc reporter signal; further: potency means the concentration at half of the fitted maximal effect; on the % scale 0 is the no-effect control and ±100 the full control effect
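Rat S16 Pmp22-F2sN cells, 500-1,000/well in phenol red-free DMEM + 10% FBS, compound-treated 24 h (37C, 5% CO2). Luminescence: FLuc read, Stop&Glo added, NLuc read.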
p53null 32C tox = kills p53 null cells at the permissive temperature; H1299-neo p53 null cells, ATP luminescence, 24 h, 32C; Potency, µM (top dose mostly 46.1 µM), without a hit: at the top dose activity change, negative = cytotoxicity, most hits filed as cytotoxic; 55,000 tested, 0.62% active; AID 903;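 further: potency means the concentration at half of the fitted maximal effect; 0% = DMSO only and -100% = full killing by 100 µM tamoxifen; nearly all actives have a fitted effect of over 55% in size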
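H1299-neo (p53 null) cells, 600/well, treated 24 h at 32C with compound up to 46 uM; ATPlite luminescence viability, normalized to DMSO and 100 uM tamoxifen; AC50 by Hill fit.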
OvCa metastasis = inhibitors of ovarian cancer cell adhesion and invasion in omental model | SKOV3ip1-GFP adhesion/invasion on 3D omental model, fluorescence | Potency, µM (top dose mostly 45.8 µM), inactives show top-dose activity change, negative = inhibition, actives largely listed as inhibitors | 46,000 tested, 0.1% active;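 further: potency means the concentration at half of the fitted maximal effect; plate controls were DMSO wells for no effect and tomatine positive control wells for full effect; nearly all actives have a fitted effect of over 65% in size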
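qHTS, 4-pt dose (0.36-46 umol/L); SKOV3ip1-GFP, 1,200 cells/well, no FBS; primary omental fibroblast/mesothelial co-culture 48 h pre-grown; 2 h RT + 16 h 37 C; PBS wash, 4% PFA; GFP count 488/509 nm.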
NLuc sat counter = NanoLuc enzyme inhibition artifact for PMP22 screen; shares compounds with PMP22 txn prim; Secreted NLuc enzyme (filtered S16 cell medium), Nano-Glo luminescence; Potency, µM (highest dose often 57.5 µM), for inactives: top-dose activity change, negative = inhibition, hits mostly inhibitors; 690 tested, 4% active; further: potency means the concentration at half of the fitted maximal effect; on the % scale 0 is the no-effect control and ±100 the full control effect
NLuc Km counter = NanoLuc inhibition at Km substrate, PMP22 artifact check | shares compounds with PMP22 txn prim | secreted NLuc enzyme, coelenterazine luminescence, Km conditions | Potency, µM (titrated, usually from 57.5 µM), for inactives: top-dose activity change, negative = inhibition, usual class: inhibitors | 690 tested, 5% active | AID 1508639; further: potency means the concentration at half of the fitted maximal effect; on the % scale 0 is the no-effect control and ±100 the full control effect
FLuc ctr PMP22 = counter-screen for PMP22 expression modulators: firefly luciferase inhibition. shares compounds with PMP22 txn prim. purified P. pyralis FLuc, luminescence, 10 min. Potency, µM (highest dose often 57.5 µM), for inactives: at the top dose activity, negative = inhibition, hits mostly inhibitors. 690 tested, under 10 active. AID 1508640; further: % of control where 0% means no effect
Target sequence (P08659 whole entry, looked up): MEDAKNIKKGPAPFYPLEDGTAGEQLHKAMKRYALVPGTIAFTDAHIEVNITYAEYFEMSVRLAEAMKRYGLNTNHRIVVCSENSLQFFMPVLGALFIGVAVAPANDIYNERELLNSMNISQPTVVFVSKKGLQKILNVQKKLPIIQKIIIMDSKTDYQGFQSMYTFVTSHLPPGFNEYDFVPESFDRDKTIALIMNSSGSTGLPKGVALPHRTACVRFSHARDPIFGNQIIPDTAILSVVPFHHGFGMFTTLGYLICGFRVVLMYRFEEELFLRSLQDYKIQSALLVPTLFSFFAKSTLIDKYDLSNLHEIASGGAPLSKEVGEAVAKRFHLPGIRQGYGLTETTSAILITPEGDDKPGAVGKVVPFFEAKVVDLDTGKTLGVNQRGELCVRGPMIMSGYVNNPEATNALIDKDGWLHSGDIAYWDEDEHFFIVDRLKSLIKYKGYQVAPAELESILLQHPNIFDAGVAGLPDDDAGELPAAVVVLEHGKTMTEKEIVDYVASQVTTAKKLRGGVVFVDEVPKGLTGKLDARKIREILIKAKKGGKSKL
S16 F2sN tox cnf = confirmation of cytotoxicity in S16 Pmp22-F2sN Schwann cells (luciferase reporters placed in the Pmp22 gene). shares compounds with PMP22 txn prim. S16 Schwann cells viability, CellTiter-Glo ATP luminescence, 24 h. Potency, µM (top dose mostly 57.5 µM), inactives show at the highest dose activity change, negative = viability loss, actives largely listed as cytotoxic. 690 tested, 7% active; further: potency means the concentration at half of the fitted maximal effect; on the % scale 0 is the no-effect control and ±100 the full control effect
PMP22 txn conf = confirmation of modulators of PMP22 gene transcription in S16 cells; shares compounds with PMP22 txn prim; S16 Schwann cells Pmp22-F2sN, dual luciferase, 24 h; Potency, µM (highest dose often 57.5 µM), without a hit: at the highest dose activity change, negative = inhibition, hits mostly inhibitors; 690 tested, 22% active; AID 1508646; active means clear falling dose curves in both reporters; inconclusive means both reporters move, but less clearly or upward; inactive means either reporter flat; the % is the FLuc reporter signal; further: potency means the concentration at half of the fitted maximal effect
PMP22 prot conf = rat PMP22 protein level modulation, confirmatory; S16 Schwann cells Pmp22-HiBiT, luminescence, 48 h; Potency, µM (series often up to 27.9 µM), inactives show at the top dose activity change, negative = inhibition, most hits filed as inhibitors; 95 tested, under 10 active; shares compounds with PMP22 txn prim; AID 1508647
Target sequence (P25094 whole entry, looked up): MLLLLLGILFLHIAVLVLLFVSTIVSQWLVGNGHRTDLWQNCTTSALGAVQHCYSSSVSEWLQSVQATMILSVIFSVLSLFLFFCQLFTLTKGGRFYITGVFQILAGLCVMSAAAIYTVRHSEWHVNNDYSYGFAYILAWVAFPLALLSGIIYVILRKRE
Numbers without * were called inactive; i = inactive; ? = inconclusive; . = no result given; [ ] = dose if it differs, or a comment. Unless noted, the call rests on the fitted dose curve; in most records, active means well fitted curve in the direction sought with a large enough effect; inconclusive means small, poorly fitted or top-dose-only effect, or another doubt; inactive means no such curve, though single readings can be large; an effect the other way counts as inactive or inconclusive.

SMILES	p53null 39C kill	mTORC1 inh	S16 viability	PMP22 txn prim	p53null 32C tox	OvCa metastasis	NLuc sat counter	NLuc Km counter	FLuc ctr PMP22	S16 F2sN tox cnf	PMP22 txn conf	others
CSc1ccc(CCNC(=O)c2c(C)nn(-c3ccc(F)cc3)c2-n2cccc2)cc1	93%	0%	-13%	15µM*	32%	6%	-13%	4%	-12%	-15%	?
O=C(O)CCNc1cc(N2CCc3ccccc3CC2)nc(-c2ccccn2)n1	.	.	.	.	.	-4%	.	.	.	.	.
Cc1c(C(=O)OC2CCCCC2)[nH]c2c1C(=O)CC(c1ccccc1)C2 (centres undefined)	-10%	-18%	3%	13µM*	-13%	-6%	-4%	1%	0%	-10%	?
CCN(CC)C(=O)Cn1c(=O)n(CCCCCC(=O)NCc2ccccc2)c(=O)c2sccc21	-7%	0%	-19%	-9%	7%	i	.	.	.	.	.
Cc1cccc(CS(=O)(=O)c2ncc(Cl)c(C(=O)Nc3nc4ccc(F)cc4s3)n2)c1	-3%	?	?	6.5µM*	2%	i	?	?	-5%	?	10µM*	PMP22 prot conf=?
Cc1c(C(=O)OC2CCCCC2)[nH]c2c1C(=O)CC(c1ccccc1Cl)C2 (centres undefined)	-7%	?	?	6µM*	17%	2%	-19%	?	-19%	-18%	-45%
O=C(CCCN1C(=O)C(c2ccccc2)Oc2cccnc21)Nc1ccccc1C(F)(F)F (centres undefined)	10%	-6%	19%	?	3%	i	.	.	.	.	.
COc1ccccc1Nc1c2c(nc3ccc(NC(=O)c4cccc(F)c4)cc13)CCCC2	10µM*	?	?	10µM*	?	?	-27%	-11%	-2%	14µM*	12µM*
Cc1ccc2c(CN3CCN(c4ccc(Cl)cc4)CC3)cc(=O)oc2c1	-11%	1%	-6%	?	-2%	0%	.	.	.	.	.
COc1ccc(-n2nc3c(N4CCCC(C(=O)NCCc5ccccc5C)C4)nnc(C)c3c2C)cc1 (centres undefined)	-7%	-5%	?	18µM*	-6%	-24%	?	-2%	10%	?	?
O=S(=O)(NCc1ccc(F)cc1)c1ccc(N2CCCCS2(=O)=O)cc1	1%	-30%	?	12µM*	3%	-5%	-2%	-3%	-1%	-7%	3%
Cc1ccc(O)c(-c2n[nH]c3c2C(c2ccc(F)cc2)N(Cc2ccco2)C3=O)c1 (centres undefined)	?	5%	-17%	20µM*	26%	?	-15%	?	-3%	13%	-26%
Cc1ccc(NC(=O)Cn2c(=O)n(-c3ccc(C)cc3)c(=O)c3ccc(C(=O)NCc4ccccc4Cl)cc32)cc1	?	-9%	?	4.5µM*	-24%	i	-5%	13%	-2%	22µM*	5.1µM*	PMP22 prot conf=?
CCOCCCNC(=O)c1ccc(-n2c(-c3ccccc3)cc3c2CCC(C)C3)cc1 (centres undefined)	?	?	-3%	18µM*	-14%	-2%	-7%	0%	-8%	4%	?	PMP22 prot conf=5%
Cc1ccccc1Nc1nc(N)c(C(=O)c2ccccc2Cl)s1	42%	-5%	6%	?	34%	-5%	.	.	.	.	.
CC(=O)Nc1nc(C)c(-c2ccc(Cl)c(S(=O)(=O)NCCO)c2)s1	.	.	.	.	.	-13%	.	.	.	.	.
C[C@@H](Oc1cc(-n2cnc3ccc(CN4CCN(C)CC4)cc32)sc1C(N)=O)c1ccccc1C(F)(F)F	.	.	.	.	.	1%	.	.	.	.	.
CCOC(=O)c1ccccc1NC(=O)c1ccc2c(Cl)c3c(nc2c1)CCC3	?	0%	9%	-7%	?	i	.	.	.	.	.
CCc1ccc(S(=O)(=O)c2cn(Cc3ccccc3F)c3cc(OC)c(OC)cc3c2=O)cc1	-12%	-8%	-18%	14µM*	9%	11%	-19%	4%	7%	9%	-44%
O=C(CCS(=O)(=O)c1nc(-c2cccs2)cc(C(F)(F)F)n1)Nc1ccc(Br)cc1	47%	?	?	6.4µM*	5%	3.2µM*	-7%	?	-3%	?	11µM*	PMP22 prot conf=65%
C[C@]12CCC(=O)C=C1[C@@H]1CC1[C@H]1[C@H]3[C@@H]4C[C@H]4[C@@]4(CCC(=O)O4)[C@@]3(C)CC[C@H]12 (some centres undefined)	.	.	.	.	.	-7%	.	.	.	.	.
O=C(COc1ccc(F)cc1)NCCc1nc2ccccc2[nH]1	-12%	-12%	-1%	-5%	14%	3%	.	.	.	.	.
COc1ccc(OC)c(NC(=O)CSc2c3c(nc4cc(Cl)ccc24)CCCC3)c1	57%	3%	?	?	-5%	-4%	.	.	.	.	.
CCOC(=O)c1ccc(NC(=O)CSc2c3c(nc4cc(Cl)ccc24)CCCC3)cc1	-11%	2%	10%	?	0%	27%	.	.	.	.	.
Cc1cc(C)cc(Nc2cc(C(=O)NCCCN(C)C3CCCCC3)c3ccccc3n2)c1	13µM*	4.1µM*	?	8.9µM*	?	-23%	-5%	0%	?	17µM*	15µM*
